In PubChem BioAssay AID2284067 (EPA ToxCast):
The source made the active and inactive calls. Rule for the calls: active = hit-call score of the fitted dose curve at least 0.9, where 1 is the maximum; inactive = score below 0.9.

These compounds were tested against human DYRK1A CMGC Kinase, DYRK1A (gene 1859) (UniProt Q13627) (assay: ERF_FR_ENZ_hDYRK1A: Eurofins (ERF) Enzymatic Radiometric [Km ATP] KinaseProfiler LeadHunter Assay for human DYRK1A CMGC Kinase).
Protocol: ERF_FR_ENZ_hDYRK1A is a biochemical, single-readout assay that uses extracted gene-proteins in a cell-free assay. Measurements were taken 0.5 hour after chemical dosing in a 96-well plate. See DYRK1A Human CMGC Kinase Enzymatic LANCE Assay [Km ATP], Cerep.ERF_FR_ENZ_hDYRK1A is an assay component calculated from the ERF_FR_ENZ_hDYRK1A assay. It is designed to measure enzyme activity using a type of enzyme reporter as detected by fluorescence intensity with LANCE technology.Data from the assay component ERF_FR_ENZ_hDYRK1A was analyzed at the assay endpoint, ERF_FR_ENZ_hDYRK1A, in the positive analysis fitting direction relative to DMSO as the negative control and baseline of activity. Using a type of enzyme reporter, loss-of-signal activity can be used to understand changes in enzymatic activity as they relate to gene DYRK1A. To generalize the intended target to other relatable targets, this assay endpoint is annotated to the kinase intended target family, where the subfamily is serine/threonine kinase.
DYRK1A (h) is incubated with 8 mM MOPS pH 7.0, 0.2 mM EDTA, 50 uM […], 10 mM MgAcetate and [gamma-33P]-ATP (specific activity and concentration as required). The reaction is initiated by the addition of the Mg/ATP mix. After incubation for 40 minutes at room temperature, the reaction is stopped by the addition of phosphoric acid to […] a concentration of 0.5%. […]

Row | Compound | AC50
1 | O=C(/C=C/c1ccc(O)cc1)CC(=O)/C=C/c1ccc(O)cc1 | 128 nM (active)
